Screening results as filed in PubChem.
AF4-AF9 inh: blocks AF4 peptide binding to human AF9 | P42568 | AlphaScreen, biotin-AF4 peptide binding to FLAG-AF9 | inhibition, % at 10 µM | actives 0.47% (n = 350,000) | AID 651704;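 active = every replicate reaching a set inhibition limit, whatever the replicate mean, cut at about 25% in these data; inconclusive = mean inhibition reaches that limit but some replicates miss it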
miR122 inh: inhibitors of miR-122 in Huh7 cells. activation (reporter increase), % at 12.5 µM. Huh7 miR-122 Renilla luciferase sensor, 48 h; neutral wells = 0, positive control = 100. actives 0.3% (n = 340,000);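 active = mean replicate activation score at least 90 and every replicate individually at or above 90; inconclusive = only one of the two criteria met; inactive = neither criterion met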;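 also: higher luciferase means less miR-122 activity so hits act as miR-122 inhibitors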
RAD52 anneal inh: inhibitors of human RAD52 DNA annealing. inhibition, % at 18.7 µM. AID 651710. P43351. recombinant RAD52 DNA annealing, FRET fluorescence. actives 0.46% (n = 360,000);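 active = every replicate showing at least 50% inhibition; inconclusive = mean inhibition at least 50% but not in every replicate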
Target sequence (P43351 whole entry, looked up): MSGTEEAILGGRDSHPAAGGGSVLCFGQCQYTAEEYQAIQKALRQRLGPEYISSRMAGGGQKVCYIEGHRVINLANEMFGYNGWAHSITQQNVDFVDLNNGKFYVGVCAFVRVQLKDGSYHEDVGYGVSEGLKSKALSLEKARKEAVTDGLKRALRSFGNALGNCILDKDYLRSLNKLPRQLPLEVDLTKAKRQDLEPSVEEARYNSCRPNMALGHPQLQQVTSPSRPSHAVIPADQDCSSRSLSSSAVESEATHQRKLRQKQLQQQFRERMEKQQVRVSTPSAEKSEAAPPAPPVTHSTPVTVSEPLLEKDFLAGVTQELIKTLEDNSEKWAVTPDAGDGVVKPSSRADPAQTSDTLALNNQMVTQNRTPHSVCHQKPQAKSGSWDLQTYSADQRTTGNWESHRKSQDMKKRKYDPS
NSD2 HMT inh: inhibitors of human histone methyltransferase NSD2; O96028; NSD2 peptide methylation, AlphaScreen, 120 min; inhibition, % at 12.5 µM; actives 0.54% (n = 310,000); AID 743445; in the data active = inhibition above about 50%
CASP6 VEID inh: caspase-6 (human) enzyme inhibition; AID 686996; P55212; inhibition, % at 12.5 µM; purified caspase-6, Z-VEID-R110 cleavage fluorescence; actives 0.53% (n = 350,000);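 active = mean inhibition across replicates at least about 35%, with every replicate also reaching that limit, limit read from the data; inconclusive = only one of the two criteria met; inactive = neither criterion met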
Hits are given with their value; . = inactive; ? = inconclusive; / = not tested or not shown; + = active, no number; ! = not active in a repeat; [ ] = another dose, or the depositor's remark. In the library only some 1.5% were active in any assay of this set; here they are far more common.

SMILES	AF4-AF9 inh	miR122 inh	RAD52 anneal inh	NSD2 HMT inh	CASP6 VEID inh
Cn1c(NCCN2CCCC2)nc2cc(-c3ccsc3)sc2c1=O	.	.	.	.	.
CN1CCN(c2nc(-c3ccccc3Cl)nc3ccccc23)CC1	.	.	.	.	.
CC=Cc1ccc2n(c1=O)C[C@@H]1[C@@H](CO)[C@H](C(=O)NC3CCC3)N(CCC)[C@H]21 (mixture of isomers)	.	/	.	/	.
COC(=O)[C@H]1[C@H](CO)[C@H]2Cn3c(cccc3=O)[C@H]2N1CC1CCCCC1	.	.	.	/	.
CNC(=O)COC(=O)c1ccc(NS(=O)(=O)c2ccc3c(c2)OCCO3)cc1	.	/	.	.	.
O=C(O)Cc1c[nH]c2cccc(O)c12	.	/	.	/	54
CC(=O)N(C)C[C@H]1OCc2ccccc2-c2c(n(C)c3ccccc23)C(=O)N([C@@H](C)CO)C[C@H]1C	.	/	.	/	.
C/C(=N\NC(=O)c1cc(O)ccc1O)c1cccc(NC(=O)c2ccc(Cl)cc2)c1	.	.	.	.	53
CN(c1ccccc1)c1ccc(/C=C(\CCC(=O)O)c2nc3ccccc3s2)cc1[N+](=O)[O-]	.	/	.	.	38
Cc1ccccc1-c1cnc2c(c1)C(=O)N([C@@H](C)CO)C[C@@H](C)[C@@H](CN(C)Cc1cccnc1)O2	.	.	.	/	.
CC(=O)Nc1ccc(S(=O)(=O)NC2=C(N3CCN(C)CC3)C(=O)c3ccccc3C2=O)cc1	.	.	.	.	44.0
O=C1NN(c2ccc(Cl)c(Cl)c2)C(=O)/C1=C/c1ccc(-c2ccccc2C(=O)O)o1	.	.	.	.	37
COc1ccc(-c2ccc(C3[C@H]4CNC[C@@H]3N4C(=O)Nc3ccc(C(F)(F)F)cc3)cc2)cc1 (some centres not stated)	.	/	66!	/	.
O=C(N[C@@H]1CC[C@H](CC(=O)N2CCN(c3ccccc3)CC2)O[C@H]1CO)c1ccncc1	.	/	.	/	.
Oc1cccc2cnccc12	.	.	.	.	.
CC(=O)c1cccc(-c2cnc3c(NC=O)cc(-c4ccc(F)cc4)cn23)c1	.	.	.	.	.
Oc1ccc2c(c1)OCC1(O)Cc3cc(O)c(O)cc3C21 (configuration not stated)	25.9	.	.	/	.
O=C(C[C@H]1C=C[C@H](NC(=O)C2CC2)[C@@H](CO)O1)NC1CCC1	.	.	.	/	.
Cc1cc(C)cc(NC(=O)Cc2ccc(S(=O)(=O)N3CCCC3)s2)c1	.	.	.	.	51
CCCOc1ccc(S(=O)(=O)NCCN2CCOCC2)c2ccccc12	/	199	/	.	/
O=S(=O)(Nc1cc(Sc2ncn[nH]2)c(O)c2ccccc12)c1ccccc1	.	.	.	+	100
COc1ccc2c3c(n(C)c2c1)[C@H](CO)NCC31CN(Cc2ccccc2Cl)C1	42.9	/	.	/	.
C[C@@H]1CN([C@H](C)CO)C(=O)c2cc(N(C)C)ccc2O[C@@H]1CN(C)Cc1ccc(C(=O)Nc2ccccc2N)cc1	.	220.4[16.7 µM]	.	/	.
O=C(CNc1cccc(S(=O)(=O)N2CCCC2)c1)Nc1cccc(Br)c1	.	.	.	.	44
Cc1ccc(-c2ccc(C3[C@@H]4CN(Cc5cccc(F)c5)C[C@H]3N4)cc2)cc1 (some centres not stated)	.	/	54	/	.
SMILES	AF4-AF9 inh	miR122 inh	RAD52 anneal inh	NSD2 HMT inh	CASP6 VEID inh
C[C@H]1CN([C@@H](C)CO)C(=O)c2cccc(NC(=O)c3cnccn3)c2O[C@@H]1CN(C)CC1CC1	.	.	.	/	.
C[C@H]1CN([C@@H](C)CO)C(=O)c2cc(NC(=O)Cn3cnnn3)ccc2O[C@@H]1CN(C)C	.	.	.	/	.
O=C(Cc1cccnc1)N1CC[C@H]2[C@H](CO)Nc3ccc(C#Cc4cccc(F)c4)cc3[C@H]21	.	/	.	/	.
O=C(Nc1nccs1)C1CC=CCC1 (configuration not stated)	.	.	.	.	.
COc1ccc(/C=N/NC(=O)COc2ccccc2-c2ccccc2)cc1	/	129	.	.	.
C[C@@H]1CN([C@H](C)CO)C(=O)c2cc(C#C[C@@H](C)O)cnc2O[C@H]1CN(C)Cc1ccccn1	.	.	.	/	.
O=C1Nc2ccccc2C(=O)N2C[C@@H](O)C[C@H]12	49.0	/	.	.	.
CCOC(=O)N1CCC(N2Cc3cccc(C(=O)Nc4cc(F)ccc4F)c3C2=O)CC1	.	.	.	/	.
O=C(NCC1CCCCC1)[C@@H]1[C@@H](CO)[C@@H]2Cn3c(cccc3=O)[C@@H]2N1Cc1ccccn1	.	.	.	/	.
CCNC(=O)/C(C#N)=C/c1c(N2CCN(c3ccccc3)CC2)nc2c(C)cccn2c1=O	.	/	.	.	.
Cc1ccc(NC2=C(N3CCCCC3)C(=O)c3ccccc3C2=O)cc1	/	/	/	51	/
C[C@@H]1CN([C@@H](C)CO)S(=O)(=O)c2ccc(-c3cccnc3)cc2O[C@@H]1CN(C)C(=O)C1CCC1	.	.	.	/	.
CC(C)C(=O)Nc1ccc2c(c1)C(=O)N(C)[C@@H]1CC[C@@H](CC(=O)NCC3CC3)O[C@H]1CO2	.	.	.	/	.
CCC(=O)N1CC(=O)N2[C@H](CO)[C@H](c3ccc(C#CC4CCCC4)cc3)[C@@H]2C1	.	/	.	/	.
CO[C@H]1CN(C)C(=O)c2cc(NC(=O)Nc3ccccc3)ccc2OC[C@@H](C)N(C(=O)Nc2c(C)noc2C)C[C@H]1C	.	/	.	/	36
CC(=O)Nc1ccc(NS(=O)(=O)c2ccc3ccccc3c2)cc1	/	105	/	.	/
CC(=O)c1sc(C(=O)O)c(-c2ccco2)c1-c1ccco1	.	/	.	.	64
c1ccc(CCNc2ccc3ncc(-c4cccc5ccccc45)n3n2)nc1	.	.	.	.	57.1
COc1ccc(Cl)cc1C(=O)Nc1cc(=O)n(C)c(=O)n1C	49	.	.	/	.
O=C(c1ccccc1F)N1CC(=O)N2[C@H](CO)[C@@H](c3ccc(C#Cc4ccc(F)cc4)cc3)[C@H]2C1	.	/	.	/	.
CCOc1ccc2cc(C3CC(c4ccco4)=NN3S(C)(=O)=O)c(=O)[nH]c2c1 (configuration not stated)	.	126	.	.	.
O=C(C[C@@H]1C[C@@H]2c3cc(NC(=O)CC4CC4)ccc3O[C@@H]2[C@@H](CO)O1)NCCc1ccccc1	.	.	.	/	.
C[C@H]1CN([C@@H](C)CO)S(=O)(=O)c2ccc(C3=CCCC3)cc2O[C@H]1CN(C)CC1CC1	.	.	.	/	.
CC1(C)Cc2c(sc(NC(=O)c3ccco3)c2C(=O)O)CO1	.	/	.	/	37
COc1cccc(NC(=O)Nc2ccc3c(c2)C(=O)N(C)C[C@H](OC)[C@H](C)CN(CC2CC2)[C@H](C)CO3)c1	.	/	.	/	.
Cc1noc(C)c1NC(=O)Nc1ccc2c(c1)C(=O)N([C@@H](C)CO)C[C@@H](C)[C@@H](CN(C)C(=O)C1CCCCC1)OCCCC[C@H](C)O2	.	.	.	/	.
